In the library only some 20% were active in any assay of this set; here they are far more common.
Pf growth 96h: Primary qHTS for delayed death inhibitors of the malarial parasite plastid, 96 hour incubation; P. falciparum luciferase reporter growth, 96 h; Potency, µM (highest dose often 28.7 µM), for inactives: at the highest dose activity change, negative = inhibition, actives largely listed as inhibitors; 6.9% of 320,000 active; AID 504834, 2011; further: potency means the concentration at half of the fitted maximal effect; on the % scale 0 is the no-effect control and ±100 the full control effect
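Erythrocytes infected with luciferase-expressing P. falciparum were dispensed at 2% hematocrit and 0.05% parasitemia (final), then incubated with compounds 96 hours at 37 C in 5% CO2. Luminescence after detection reagent addition reported growth.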
HCMV inh: qHTS Assay for inhibitors of the human cytomegalovirus (HCMV). HFF cells, HCMV-luciferase reporter, 72 h; stronger effect = lower value. activity change, negative = inhibition, % at 57.5 µM. 4.5% of 410,000 active. AID 1259415, 2018; in the data active means activity change below about -60%; inconclusive means no clear call, values can overlap the other calls; inactive means above about -39%; further: on the % scale 0 is the no-effect control and ±100 the full control effect
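Steps: HFFs plated, 16 h 37C; compounds added; HCMV-luciferase added to MOI 1 PFU/cell; 72 h 37C; OneGlo reagent, 5 min room temperature; luminescence read, normalized to controls.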
Shiga toxin inh: A qHTS for Small Molecule Inhibitors of Shiga Toxin; Vero cells, Shiga toxin protein synthesis inhibition reporter; inhibition, % at 38.7 µM; 9.2% of 290,000 active; AID 2315, 2010; in the data active means inhibition mostly above about 28%, no sharp cut-off; inactive means mostly below about 43%; further: 0% is about no effect
Pf growth 48h: Primary qHTS for delayed death inhibitors of the malarial parasite plastid, 48 hour incubation | Potency, µM (highest dose often 28.7 µM), inactives show top-dose activity change, negative = inhibition, actives largely listed as inhibitors | 5.9% of 310,000 active | P. falciparum luciferase growth in erythrocytes, 48 h; further: potency means the concentration at half of the fitted maximal effect; on the % scale 0 is the no-effect control and ±100 the full control effect
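Firefly luciferase activity from engineered P. falciparum reports growth; inhibitors lower the luminescent signal. Cultures contained 2% hematocrit erythrocytes at 0.1% final parasitemia.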
CHX counter: Cycloheximide Counterscreen for Small Molecule Inhibitors of Shiga Toxin; cell reporter, cycloheximide protein synthesis inhibition counterscreen; 12% of 300,000 active; max response, %; in the data active means max response mostly above about 13%, no sharp cut-off; inactive means mostly below about 14%; further: read at 38.3 µM for the half of the compounds with a filed dose; 0% is about no effect
An asterisk follows results filed as active; ? = inconclusive; / = not tested or not shown; ! = a repeat was not active; [ ] = dose if it differs, or a comment. Unless noted, the call rests on the fitted dose curve; in most records, active means well fitted inhibition curve with a large enough effect; inconclusive means small, poorly fitted or top-dose-only effect, or another doubt; inactive means no such curve, though single readings can be large or run the other way.

SMILES	Pf growth 96h	HCMV inh	Shiga toxin inh	Pf growth 48h	CHX counter
O=c1c(-c2n[nH]c(=S)o2)cccn1Cc1ccccc1	?	-13.0	-20.8	-2.2%	-7.3
Brc1ccc(C2C3=C(Nc4ncnn42)c2ccccc2OC3c2ccncc2)cc1 (configuration not stated)	/	?	-11.2	13.1µM*	1.2
CCc1ccc(NC(=O)CC(c2ccc(C)cc2)N2Cc3ccccc3C2=O)cc1 (configuration not stated)	/	2.2	/	/	/
CC1=CC(C)(C)Nc2ccc(OS(=O)(=O)c3ccc(C)cc3)cc21	?	-36.6	40.2*	?	31.0
CCCNC(=O)N1C[C@H](O)COC[C@H]2O[C@@H](CC(=O)N[C@@H]3CCN(Cc4ccccc4)C3)CC[C@@H]21	/	-13.6	/	/	/
CC(=O)c1ccc(NC(=O)COc2ccccc2-c2nc(-c3ccc(C)cc3)no2)cc1	/	42.5	/	/	/
Cc1ccc(CNC(=O)CS(=O)(=O)c2ccccc2)cc1	79.9%	14.0	43.9	17.8%	25.5*
Cn1cnc([N+](=O)[O-])c1Sc1nnc(-c2ccccc2)c(-c2ccccc2)n1	/	135.5	/	/	/
C=CCc1cc(C(=O)N2CCCCC2)ccc1O	17.1%	-70.8*	-8.3	?	9.3
CCOc1ccc(Br)cc1C1=NN(C(C)=O)C(c2ccc([N+](=O)[O-])s2)O1 (configuration not stated)	?	-14.8	9.4	9.28µM*	10.3
COc1ccccc1N1CCN(S(=O)(=O)c2cc(C(F)(F)F)cc(C(F)(F)F)c2)CC1	6.57µM*	72.1	-7.8	6.57µM*	-2.2
COc1ccc(C(=O)NCc2ccccc2OC)cc1	5.22µM*	15.3	9.9	?	9.2
O=C1NC(=O)/C(=C\c2ccccc2OCc2ccc([N+](=O)[O-])cc2)N1	11.7µM*	?	-11.8	29.2%	-5.2
COc1ccccc1NC(CC(=O)c1ccccc1)C(=O)OCC(=O)c1ccc(F)cc1 (configuration not stated)	-1.5%	67.9	59.9*	82.2%	48.7*
O=C(c1cc2c(ccc3ccccc32)o1)N1CCCCC1	-27.5%	58.8	90.1*	241.1%	51.9*
O=C(NCCN1CCOCC1)c1cc(-c2ccc(Cl)cc2Cl)on1	0.0%	-2.2	50.2*	63.6%	20.2*
CCN(CC)c1ccc(/C=N/N2CCN(c3ccccc3OC)CC2)cc1	38.8%	-8.7	24.6	13.2%	2.9
CC(=O)Nc1c(C(=O)NCc2ccccc2)nnn1Cc1ccccc1	2.6%	49.6	-5.6	2.5%	-2.6
Cc1cc(NC(=O)c2ccccc2[N+](=O)[O-])ccc1Br	?	-26.8	133.9*	69.2%	50.5*
Cc1cc(C(=O)C(C(c2ccccc2)N2CCOCC2)N2CCOCC2)ccc1Cl (configuration not stated)	/	7.4	/	/	/
COC1CCC(OC2CC(C3(C)CCC4(CC(O)C(C)C(C(C)/C=C(\C)C(=O)C(C)CC(C)C(=O)O)O4)O3)OC3(OC(C4OC(O)(CO)C(C)CC4C)CC3C)C2C)OC1C (configuration not stated)	/	-97.6*	/	/	/
CC(C(=O)OCC(=O)c1ccc([N+](=O)[O-])cc1)N1C(=O)C2C3C=CC(C3)C2C1=O (configuration not stated)	2.3%	-34.9	2.2	23.0%	-6.2
Cc1nc2ccc(NC(=S)N3CCOCC3)cc2nc1C	31.8%	-25.3	-2.8	24.1%	2.3
COc1ccc(C2(CNC(=O)c3ccco3)CCOCC2)cc1	?	-9.3	-12.1	2.4%	-4.8
CC(C)(C)c1ccc(OCc2ccc(C(=O)N/N=C/c3ccc(O)c(O)c3)cc2)cc1	?	1.7	63.9*	?	17.8*
SMILES	Pf growth 96h	HCMV inh	Shiga toxin inh	Pf growth 48h	CHX counter
COc1ccc(CCC(=O)N2c3ccccc3CC2C)cc1 (configuration not stated)	0.2%	-24.9	88.0*	12.5%	35.4*
COc1ccc2c(c1)NC(C)(C)C=C2C	-18.5%	-30.2	-10.4	?	-1.2
CCOc1ccc(NC(=O)COC(=O)c2ccc3c(c2)OCCO3)cc1	?	1.5	/	?	/
O=C(c1ccccc1)c1cc2ccc(O)cc2oc1=O	0.165µM*	-3.8	35.9	47.5%	20.9*
C/C(N)=C(/C#N)C(=O)CSc1nnc(-c2ccc(OC(F)F)cc2)o1	?	32.3	98.9*	126.1%	34.8*
c1csc(-c2cnc3ccccc3n2)c1	0.6%	5.3	75.0*	/	29.5*
COc1ccc(-n2ccnc2CN2CCCC(CO)(Cc3cccc(OC)c3)C2)cc1 (configuration not stated)	?	-29.8	10.8	?	-4.1
CN1C2CCC1/C(=C\c1ccccc1)C(=O)/C2=C\c1ccccc1	?	-66.1*	-8.5	1.04µM*	14.7
O=C1c2cccc(OCC(=O)N3CCCc4ccccc43)c2CCN1Cc1ccc(F)cc1	10.4µM*	-39.9	19.9	?	2.1
N#Cc1ccsc1NC(=O)COC(=O)c1cc(Br)ccc1O	38.3%	15.6	84.1*	?	45.0*
CC(C)C[C@H](NC(=O)[C@H](Cc1ccccc1)NC(=O)c1cnccn1)B(O)O	/	-98.7*	/	/	/
COc1ccc2cc(C(=O)NCc3ccco3)c(=Nc3ccc(C(=O)O)cc3)oc2c1	?	-19.7	112.1*	10.4µM*	54.9*
COc1ccc(S(=O)(=O)N2CCCCC2)cc1C(=O)Nc1cc(C)on1	?	-11.6	-8.4	-11.2%	-2.5
CC(C)(C)c1ccc(CC(=O)N2CCC2(C)C(=O)Nc2cccc3c2CCCC3)cc1 (configuration not stated)	/	-0.6	/	/	/
Cc1ccc(-n2c(C)cc(C(=O)COC(=O)c3c(C)noc3C)c2C)cc1	389.4%	-29.4	103.7*	226.8%	39.3*
COC(=O)/C(=C\Nc1ccc(Cl)cc1Cl)NC(=O)c1ccc(Cl)cc1Cl	0.6%	-27.1	80.2*	6.3%	19.3*
Fc1ccc(Cn2cnc3ccccc32)cc1	67.4%	4.9	11.7	/	-1.9
O=C(CN1CCCCCC1)N/N=C/c1ccc(Cl)c(Cl)c1	?	-26.4	29.5	0.1%	28.9*
CCOc1ccc(S(=O)(=O)N2CCCCC2)cc1NC(=O)Cc1ccccc1	?	-37.6	/	-23.4%	/
Cc1ccc(C(=O)Nc2cccc(N(C)S(C)(=O)=O)c2)cc1S(=O)(=O)Nc1ccccc1	?	-2.1	-6.9	4.7%	-1.8
O=C(c1ccc(NS(=O)(=O)c2ccc3[nH]c(=O)[nH]c3c2)cc1)N1CCCC(C(F)(F)F)C1 (configuration not stated)	41.7%	-29.1	/	-22.6%	/
O=C(Nc1ccc(Cl)c(Cl)c1)c1ccc2c(c1)OCO2	-13.8%	30.3	97.8*	250.2%	41.6*
CCc1nnc(NS(=O)(=O)c2ccc(NC(=O)c3ccc([N+](=O)[O-])s3)cc2)s1	/	-38.4	/	/	/
CCc1ccc(C2=C(C)C(N3CCC(C(=O)NCc4ccccc4)CC3)=NS2(=O)=O)cc1	/	-8.2	/	/	/

Screening data from PubChem BioAssay.
